Screens: PubChem BioAssay, National Center for Advancing Translational Sciences (NCATS)
Giardia killer – Giardia lamblia killing; Giardia lamblia trophozoite viability; activity change, % at 7.66 µM, hits read low; hit rate 0.15% among 340,000; AID 540267; in the data active means activity change below about -80%; inconclusive means between about -30% and that limit;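 further: parasites exposed to compound for two days anaerobically before the ATP read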
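Media and compound were dispensed first, then trophozoites at 100 cells/well; plates sat 48 hrs at 37 deg C without oxygen before ATP luminescence reagent was added and read after 15-30 min at room temperature.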
TDP1 inh – inhibitors of human tyrosyl-DNA phosphodiesterase TDP1; Q9NUW8; recombinant TDP1, AlphaScreen DNA substrate cleavage; Potency, µM (series often up to 130 µM), hits mostly inhibitors; hit rate 0.28% among 350,000; further: nearly all actives have a fitted effect of over 40% in size
Target sequence (Q9NUW8 whole entry, looked up): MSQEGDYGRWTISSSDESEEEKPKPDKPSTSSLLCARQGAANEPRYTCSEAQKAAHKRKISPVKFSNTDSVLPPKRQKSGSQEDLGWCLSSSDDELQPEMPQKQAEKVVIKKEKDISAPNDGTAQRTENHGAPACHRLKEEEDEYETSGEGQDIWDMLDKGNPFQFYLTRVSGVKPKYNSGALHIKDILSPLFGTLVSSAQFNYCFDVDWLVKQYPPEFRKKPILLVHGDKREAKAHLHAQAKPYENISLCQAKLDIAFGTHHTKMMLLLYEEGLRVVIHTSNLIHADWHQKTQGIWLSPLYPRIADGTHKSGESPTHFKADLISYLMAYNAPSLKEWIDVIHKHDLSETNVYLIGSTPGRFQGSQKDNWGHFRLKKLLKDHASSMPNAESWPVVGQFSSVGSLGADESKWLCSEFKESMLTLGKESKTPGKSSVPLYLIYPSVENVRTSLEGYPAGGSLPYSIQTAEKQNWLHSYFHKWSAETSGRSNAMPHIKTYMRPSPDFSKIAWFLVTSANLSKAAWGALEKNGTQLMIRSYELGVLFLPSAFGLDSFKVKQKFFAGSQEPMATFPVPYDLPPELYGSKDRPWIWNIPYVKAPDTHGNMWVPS
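Compounds were preincubated with Tdp1 (1 nM final) for 15 min at room temperature before substrate (15 nM final) started a 5 min reaction; beads (10 ug/ml final) were then added for 10 min before AlphaScreen detection.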
DT40 TDP1 no CPT – qHTS for Inhibitors of human tyrosyl-DNA phosphodiesterase 1 (TDP1): qHTS in cells in absence of CPT. hit rate 15% among 420,000. Potency, µM (top dose mostly 46.2 µM), usual class: inhibitors. DT40 Tdp1-/- hTDP1 cells, no CPT, ATP luminescence, 48 h; further: nearly all actives have a fitted effect of over 55% in size
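Camptothecin absent (DMSO only). Human TDP1-complemented DT40 knockout cells, 400 cells/well, 37 °C for minimum 48 hr; ATP measured via CellTiter-Glo, 30 min dark incubation, luminescence.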
TDP1 cell CPT – growth inhibition of DT40 Tdp1-/-;hTDP1 cells with camptothecin (screen for TDP1 inhibitors) | chicken DT40 Tdp1-/-;hTDP1 cells + 20 nM CPT, ATP luminescence, 48 h | Potency, µM (top dose mostly 46.2 µM), usual class: inhibitors | hit rate 12% among 420,000; further: nearly all actives have a fitted effect of over 55% in size
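Cell growth measured by CellTiter-Glo luminescence after a minimum 48 h, 37 C compound exposure with 20 nM CPT in Tdp1-knockout DT40 cells stably expressing hTDP1, seeded 400/well; qHTS titration format.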
ELG1 repair inh – blocks ELG1-dependent DNA repair in HEK293T cells; AID 504467; Potency, µM (highest dose often 46.1 µM), actives largely listed as inhibitors; hit rate 2.3% among 330,000; HEK293T ELG1-luciferase reporter, luminescence, 16 h; DNA damage induced by 5-fluorouridine; further: nearly all actives have a fitted effect of over 55% in size
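Cells (2,000 per well) received 5-fluorouridine plus test compound or DMSO and were incubated 16 hr at 37 °C, 5% CO2. Luciferase activity was read by luminescence 30 min after ONE-Glo addition; signal suppression marked inhibition of damage-induced ELG1 function.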
IL1B secr inh – inhibitors of inflammasome signaling (IL-1 beta secretion); THP-1 LPS/ATP IL-1B secretion, AlphaLISA, 16 h; active compounds read low; activity change, % at 57.5 µM; hit rate 4.7% among 360,000; in the data active means activity change below about -50%; inconclusive means mostly about -30% to -49%
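THP-1 cells pretreated 1 hr with compounds (up to 57.5 uM final), then stimulated with LPS (250 ng/mL final) plus ATP (1.25 mM final); secreted IL-1B measured by AlphaLISA after 16 hr, decreased signal indicating inhibition.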
Numbers stand for hits; i = inactive; ? = inconclusive; nt = not tested or not shown; [ ] = remark or other dose. Shown are actives, neighbours in structure and some others; about 19% of the full set was active somewhere. Unless noted, the call rests on the fitted dose curve; in most records, active means well fitted curve in the direction sought with a large enough effect; inconclusive means small, poorly fitted or top-dose-only effect, or another doubt; inactive means no such curve, though single readings can be large; an effect the other way counts as inactive or inconclusive.

SMILES	Giardia killer	TDP1 inh	DT40 TDP1 no CPT	TDP1 cell CPT	ELG1 repair inh	IL1B secr inh
Cc1cc2c(cc1C)-c1nnnn1C(N1CCCCC1)C(=O)N2 (centres undefined)	nt	nt	9.2µM	15µM	nt	i
COc1cc(C(=O)O/N=C(\N)Cc2ccc([N+](=O)[O-])cc2)cc(OC)c1OC	i	i	15µM	3.7µM	?	i
CC(=O)Nc1ccc2c(c1)[nH]c(=O)c1ccccc12	i	nt	?	0.82µM	nt	i
CN1C(=O)C2(C(C#N)=C(N)Oc3n[nH]c(-c4ccc(Cl)cc4)c32)c2ccccc21 (centres undefined)	i	i	i	i	i	i
CC(=O)Nc1nc(-c2cccc3ccccc23)cs1	i	nt	?	15µM	?	i
O=C(Oc1cccc2cccnc12)c1ccco1	i	i	21µM	?	i	i
NC(=O)CCCCC(N)=O	nt	i	nt	nt	nt	nt
COc1ccc(CNC(=O)C2CCCN(C(=O)N3CCOc4ccccc43)C2)cc1 (centres undefined)	nt	i	?	?	nt	nt
O=C(N/N=C/c1ccc([N+](=O)[O-])o1)C(=O)Nc1ccc(C(=O)O)cc1	i	nt	i	i	i	i
COc1ccccc1C(=O)NCCn1cc(SCc2ccc(C)cc2)c2ccccc21	nt	i	?	23µM	nt	nt
CN(C)CCNc1c2c(c(C#N)c3nc4ccccc4n13)CCCC2	i	i	i	i	i	i
Cc1cc(OCCCC(=O)NCCc2nnc3ccccn23)ccc1Cl	i	i	16.4µM	?	i	i
CC1(C)Oc2ccc3ccc(=O)oc3c2/C(=C/Nc2ccccn2)C1=O	i	i	?	?	?	i
CCn1c(C(=O)NCCc2ccc(S(N)(=O)=O)cc2)cc2sc(Cl)cc21	nt	i	?	?	nt	nt
CN(C)c1ccc(/C=C2\N=C(c3ccc(Cl)c([N+](=O)[O-])c3)NC2=O)cc1	i	nt	10.3µM	?	i	i
COc1ccc(-c2nsc(NC(=O)COc3ccccc3OC)n2)cc1	nt	i	i	i	nt	nt
COc1cccc(C2C3=C(N=c4s/c(=C\c5cccc(O)c5)c(=O)n42)c2ccccc2CC3)c1OC (centres undefined)	i	i	?	i	?	-57
O=C(c1ccc(F)cc1)C1CCN(CCn2c(=S)[nH]c3ccccc3c2=O)CC1	nt	i	15µM	?	nt	nt
Cc1cccc(CNC(=O)CCn2c(=O)c3cccn3c3ccc(F)cc32)c1	nt	i	i	i	nt	nt
CCc1ccccc1N(C(=O)c1snc(C(N)=O)c1N)C(C(=O)NCC1CCCO1)c1c[nH]c2ccccc12 (centres undefined)	i	i	21µM	?	i	i
COc1ccc(CCC(C)NCC2CCCCC2)cc1 (centres undefined)	i	i	18µM	?	i	i
CC(=O)c1cccc(NC(=O)CCc2nnc3ccc(NCc4ccco4)nn23)c1	i	25.1µM	i	?	i	i
COc1ccc(-c2csc(NC(=S)NC(=O)/C=C/c3ccccc3)n2)cc1Br	i	i	23µM	?	i	i
CSc1ccc(CCNC(=O)CCc2c(C)nc3cc(-c4ccccc4)nn3c2C)cc1	nt	i	i	i	nt	nt
COC(=O)c1cn(N(C)c2ncc(C(F)(F)F)cc2Cl)c(=O)c2ccccc12	i	i	?	?	i	i
SMILES	Giardia killer	TDP1 inh	DT40 TDP1 no CPT	TDP1 cell CPT	ELG1 repair inh	IL1B secr inh
Cc1oc(S(=O)(=O)N2CCCC2)cc1C(=O)Nc1ccc(F)cc1	i	i	?	i	?	nt
CC(C)CN(C(=O)COC(=O)c1cnc(Cl)c(Cl)c1)c1c(N)n(Cc2ccccc2)c(=O)[nH]c1=O	i	nt	i	i	?	-96
COc1ccc(C(=O)N2CCN(c3ncccn3)CC2)cc1[N+](=O)[O-]	i	i	?	i	i	i
O=C(CSc1ccc2nnc(-c3ccncc3)n2n1)N1CCc2ccccc21	nt	i	nt	nt	i	nt
CC(=O)Oc1ccc(C(=O)NCc2ccco2)cc1	i	i	i	i	i	i
COc1cc2oc(=O)cc(-c3ccc(-c4cccc(N)c4)cc3)c2c(OC)c1OC	nt	i	nt	nt	nt	nt
CCOC(=O)N1CCN(Cc2ccc3c(c2)CN(C(=O)c2cc(-c4ccccc4)on2)CCO3)CC1	nt	nt	20.6µM	i[9.04 µM]	nt	nt
O=C(COC(=O)/C=C/c1ccc(S(=O)(=O)N2CCOCC2)cc1)Nc1ccccc1F	i	i	i	i	i	i
CN(C)C(=O)c1cc(C(=O)c2ccccc2C(F)(F)F)c[nH]1	i	i	?	?	6.51µM	i
Cc1nn(-c2ccccc2)c(N)c1C1(O)C(=O)Nc2ccccc21 (centres undefined)	?	i	i	i	i	i
COc1ccc(NC(=O)COC(=O)c2cc(OC)c(OC)cc2NC(=O)c2ccco2)cc1OC	i	i	21µM	?	23µM	i
N#CCCn1c(=O)c(-c2ccccc2)nc2cnc(N3CCOCC3)nc21	nt	nt	i	i	nt	nt
CCN1C(C)=C(C(=O)OC)C(c2ccccc2)N2C(=O)[C@](O)(C(=O)OC)CC(C#N)=C12 (some centres undefined)	nt	i[21 µM]	nt	nt	nt	nt
O=S(=O)(NCCc1nnc2ccc(SCc3c(F)cccc3Cl)nn12)c1ccccc1	nt	i	23µM	?	nt	nt
O=Nc1c(O)n(Cc2ccccc2)c2ccccc12	i	nt	i	i	i	i
CCC(Oc1ccc(F)cc1)C(=O)Nc1nc2c(s1)CCCC2 (centres undefined)	nt	i	16.4µM	?	nt	nt
COC(=O)N[C@@H](/C=C/c1ccccc1)C[N+](=O)[O-]	nt	i	nt	nt	nt	nt
CC(=O)OCC1OC(n2ncc(=O)n(Cc3ccccc3)c2=O)C(OC(C)=O)C1OC(C)=O (centres undefined)	i	i	i	i	i	i
FC(F)(F)c1cccc(CNC(=S)Nc2ccccc2)c1	i	i	16µM	?	i	-79
O=C1C(c2ccccc2)=NCCN1C(c1ccc(F)cc1)c1nc2ccccc2[nH]1 (centres undefined)	nt	nt	i	?	nt	i
COc1ccccc1CNc1ncnc2ccc(-c3cccc(NS(C)(=O)=O)c3)cc12	nt	nt	1.5µM	1.6µM	nt	nt
CC1CC(c2ccccc2)NS(=O)(=O)O1 (centres undefined)	i	nt	i	i	i	i
CC(C)(C)NC(=S)Nc1ccc(Nc2ccccc2)cc1	i	i	16.4µM	14.6µM	i	?
OC1(C2(O)CC(c3ccccc3)ON2)CCCCC1 (centres undefined)	i	i	18µM	?	i	-69
COc1cccc(C2(CC(=O)N3CCC(c4nc5ccc(F)cc5[nH]4)CC3)CC(=O)N(C)C2=O)c1 (centres undefined)	nt	nt	i	i	nt	nt
